Screen size: about 290,000 compounds; about 3,000 (1%) were called active. Only a selection was taken, and actives are over-represented in it overall. A number with no mark means an inactive call. Rule as the data show it: active = inhibition mostly above about 36% (no sharp cut-off); inactive = mostly below about 34%.

The inhibition is the change of the read-out against control, counted positive when it falls.

A short description of the test: inhibition of NOD1-driven NF-kB reporter – cell-based, luminescence, uHTS, primary screen (AID 1578).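 Also: HEK-293T reporter cells stimulated with the NOD1 agonist gamma-tri-DAP.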 Conditions: NOD1-driven NF-kB luciferase reporter cells, at 4 µM, active compounds read high. On the technique in general: Reporter assays use an easily measured gene product as a stand-in for the process of interest.
For the molecule `CCN(CC(=O)Nc1ccc(NC(C)=O)cc1)C(=O)/C=C/c1cn(-c2ccccc2)nc1-c1ccc(C)cc1`, the inhibition was 15.8%. Under `O=C(CNc1ccccc1)N/N=C/c1ccc([N+](=O)[O-])o1` stands 35%.

With `COc1ccc(N(Cc2ccccc2)N=O)cc1`, the inhibition was -31.8%. Take `COc1ccc(-c2nc(CN3CCC(C(=O)N4CCOCC4)CC3)c(C)o2)cc1OC`: the inhibition was -6.6%. Under `Oc1ccc2ccccc2c1/C=N/c1nccs1` stands -6%. Then `C=C1CCC[C@]2(C)C[C@H]3OC(=O)C(CN(C)CC(OC)OC)[C@H]3CC12` (some centres undefined), with -4.9%. Under `CC(=O)Nc1ccc(C2=NNC(=Nc3cccc(S(=O)(=O)N(C)C)c3)SC2)cc1` stands -32.6%; under `C#Cc1ccc([C@H]2C=C(C(=O)N3CCN(Cc4ccc5c(c4)OCO5)CC3)O[C@@H](OCc3ccc(CO)cc3)C2)cc1`, 1.8%; under `CCOc1ccccc1NC(=O)c1cc(C(=O)c2cc(OC)ccc2O)coc1=N`, -9.3%.

Regarding `Cc1ccc2nc(NC(=O)c3ccc(OCC4CCCO4)cc3)sc2c1` (centres undefined), the inhibition is 3.2%. Under `C/C(=N/NC(=O)c1ccc(C)s1)c1cccnc1` stands -53.1%; under `COc1ccccc1C(=O)Nc1ccccc1C(=O)N1C(C)CCCC1C` (centres undefined), -5%. Then `CCN(CC)C(=O)c1ccc(-c2nnc(Nc3ccc(O)cc3)c3ccccc23)cc1`, with 43%; and `O=c1cc(C(F)(F)F)[nH]c2c(C(F)(F)F)cccc12`, with 72.8% (active).

Consider `Cc1c(C(=O)NCCN2C(=O)S/C(=C\c3cccnc3)C2=O)cccc1[N+](=O)[O-]`, for which the inhibition is 1.5%.

As for `CCSC1=C(C#N)C2(CCCCC2)C(C#N)C(=O)N1` (centres undefined), the inhibition was -3.2%. Turning to `O=C(NCCOc1ccccc1)c1ccc2c(c1)OCO2`, the inhibition was 55.9% (active). Regarding `O=C(NC1CC1)c1ccc(-c2nc3ccccc3s2)s1`, the inhibition is 70.1% (active). Then `CC1=NN(Cc2ccccc2)C(=O)C1C(c1ccncc1)C(C#N)C#N` (centres undefined), with 5.2%. Consider `CC1CCCCN1C(=O)C(=O)c1cn(CC(=O)N2CCCCCC2)c2ccccc12` (centres undefined), for which the inhibition is -20.8%. On to `Cc1nc(-c2ccc(C(=O)Nc3cccc(F)c3)cc2)cs1`, for which the inhibition is 26.3%. Turning to `NC(=O)c1c(NC(=O)C(=O)NCCCN2CCOCC2)sc2c1CCCC2`, the inhibition was 6%.

Consider `O=C(CCCn1c(=S)[nH]c2cc3c(cc2c1=O)OCO3)N1CCN(c2ccc(F)cc2)CC1`, for which the inhibition was -8.6%. With `Cc1cccc(-n2cc(-c3ccccc3)c3c(NN4CCOCC4)ncnc32)c1`, the inhibition is -8.1%.

With `CC(C)(C)n1nc(-c2ccc(Cl)cc2)c2c(N)ncnc21`, the inhibition is 54.6%. Regarding `CC(C)CC(=O)c1c[nH]c(C(=O)O)c1`, the inhibition was -16.9%. For `Cc1nc(SCCOc2ccc(F)cc2)c2ccccc2n1`, the inhibition was -33.3%.

Take `CN(C)c1nc2n(c(=O)n1)CCS2`: the inhibition was -11.7%. Under `Cc1cccc(N=N/C(=C\O)C(=O)c2cccs2)c1` stands 27%; under `CCOC(=O)CCCCCN(Cc1ccccc1)S(=O)(=O)c1ccc([N+](=O)[O-])cc1`, -22.1%; under `N#Cc1c(Sc2ncc(C(F)(F)F)cc2Cl)nsc1C/C=N\OCc1c(F)cccc1Cl`, 23.5%.

Regarding `O=C(CCC(=O)Nc1ccccc1Cl)NNC(=S)Nc1ccccc1C(F)(F)F`, the inhibition was -30.7%. Regarding `O=C(CSc1nnc(Cn2nnc3ccccc32)o1)N(Cc1ccc(F)cc1)c1ccccc1`, the inhibition was 37.1%.

Turning to `CC(C)NC(=O)C1CCN(C2CCN(C(=O)c3cc4c(s3)CCCCC4)CC2)CC1`, the inhibition is -13.9%. Regarding `CC(C)Cc1ccc(C(C)C(=O)O)cc1` (centres undefined), the inhibition is -13.2%. Then `N#C/C(=C(/O)c1ccc([N+](=O)[O-])s1)c1nc2ccccc2[nH]1`, with 71.6% (active). Under `COc1ccc(C(=O)/C=C/c2ccc(OC)c(O)c2)c(F)c1` stands 36.2%; under `Cc1csc(NC(=O)c2ccc(=O)[nH]c2)n1`, -4.6%; under `Cc1c(C)c2c(OCC(=O)N3CCC(C(=O)NCC(C)C)CC3)cc3c(c2oc1=O)CCC(C)(C)O3`, -19.1%. Consider `Cc1ccc2sc(NC(=O)CSc3nc(C)cc(C)c3C#N)nc2c1`, for which the inhibition is -16.6%. With `COc1ccc(N=N/C(=C\O)C(=O)c2cccs2)cc1`, the inhibition is 41.3% (active). `CCCC(=O)NC(c1cccs1)c1cc(Cl)c2cccnc2c1O` (centres undefined): the inhibition was 55.3% (active). For the molecule `COCc1cc(N2CCOCC2)nc(SCc2ccc(Cl)cc2)n1`, the inhibition was 52.1% (active). For the molecule `COc1ccccc1N(C)S(=O)(=O)c1ccc(Cl)c(C(=O)NCCCN2CCOCC2)c1`, the inhibition is -22.8%. Under `Cc1ccc(OCC(=O)Nc2cccc(S(=O)(=O)NC3=NCCCCC3)c2)cc1C` stands -93%; under `Cc1nc(C)c(-c2csc(Nc3ccc(N)cc3)n2)s1`, 16.7%; under `c1ccc(COn2nnc3ccccc32)c(COn2nnc3ccccc32)c1`, -7.5%. Under `CN(C(=O)COc1ccc(Cl)cc1Cl)c1nnc(C23CC4CC(CC(C4)C2)C3)s1` stands -34.1%. As to `COc1ccc(NC(=O)CC(C(=O)O)N2CCCCC2)cc1` (centres undefined), the inhibition was 2.5%. Then `COc1cccc(NC(=O)C2CC(=O)N(C)C(=Nc3cccc(F)c3)S2)c1` (centres undefined), with 13.8%. Then `COC(=O)Nc1ccc(S(=O)(=O)NC2CCS(=O)(=O)C2)cc1` (centres undefined), with -9.9%; and `Cc1cc(C(=O)CCl)c(C)n1CC1COc2ccccc2O1` (centres undefined), with 51.3% (active). For `Cc1ccc(NC(=O)c2nc(S(=O)(=O)Cc3ccccc3)ncc2Cl)cc1`, the inhibition was 34.5%.

Turning to `Cc1cc(NC(=O)CN(C)C)c([N+](=O)[O-])cc1C`, the inhibition was -1.4%. Then `Cc1c(/C=N/NC(N)=O)c2ccccn2c1C(=O)c1ccc(F)cc1`, with 15.7%; and `c1ccc(CCNc2ncnc3ccccc23)cc1`, with 71.7% (active); and `Cc1ccc(C)c(C(=O)N(C)CC(=O)Nc2ccccc2C(F)(F)F)c1`, with 35.4%. As to `CC(C)(C)NC(=S)N/N=C/c1cccnc1`, the inhibition is -10.2%. Under `Cc1ccc(S(=O)(=O)NC(=NC2CCCCC2)c2ccc(F)cc2)cc1` stands -31.6%.

Values taken from PubChem BioAssay AID1578 (Sanford-Burnham Center for Chemical Genomics, 2009).
